From PubChem BioAssay
In the library only some 14% were active in any assay of this set; here they are far more common.
USP28 inh: inhibitors of human USP28 deubiquitinase; Q96RU2; inhibition, % at 25 µM; purified USP28, Ub-rhodamine cleavage fluorescence, 30 min; 47,000 compounds, 3% hits
USP17 block: blocks human USP17 ubiquitin-rhodamine cleavage. 47,000 compounds, 6.5% hits. inhibition, % at 50 µM. purified USP17, Ub-rhodamine cleavage fluorescence, 3 h. AID 1645855
USP10 block: inhibitors of human USP10 deubiquitinase | purified USP10, Ub-rhodamine fluorescence, 60 min | inhibition, % at 20 µM | 47,000 compounds, 1.1% hits | AID 1645856
Target sequence (Q14694 whole entry, looked up): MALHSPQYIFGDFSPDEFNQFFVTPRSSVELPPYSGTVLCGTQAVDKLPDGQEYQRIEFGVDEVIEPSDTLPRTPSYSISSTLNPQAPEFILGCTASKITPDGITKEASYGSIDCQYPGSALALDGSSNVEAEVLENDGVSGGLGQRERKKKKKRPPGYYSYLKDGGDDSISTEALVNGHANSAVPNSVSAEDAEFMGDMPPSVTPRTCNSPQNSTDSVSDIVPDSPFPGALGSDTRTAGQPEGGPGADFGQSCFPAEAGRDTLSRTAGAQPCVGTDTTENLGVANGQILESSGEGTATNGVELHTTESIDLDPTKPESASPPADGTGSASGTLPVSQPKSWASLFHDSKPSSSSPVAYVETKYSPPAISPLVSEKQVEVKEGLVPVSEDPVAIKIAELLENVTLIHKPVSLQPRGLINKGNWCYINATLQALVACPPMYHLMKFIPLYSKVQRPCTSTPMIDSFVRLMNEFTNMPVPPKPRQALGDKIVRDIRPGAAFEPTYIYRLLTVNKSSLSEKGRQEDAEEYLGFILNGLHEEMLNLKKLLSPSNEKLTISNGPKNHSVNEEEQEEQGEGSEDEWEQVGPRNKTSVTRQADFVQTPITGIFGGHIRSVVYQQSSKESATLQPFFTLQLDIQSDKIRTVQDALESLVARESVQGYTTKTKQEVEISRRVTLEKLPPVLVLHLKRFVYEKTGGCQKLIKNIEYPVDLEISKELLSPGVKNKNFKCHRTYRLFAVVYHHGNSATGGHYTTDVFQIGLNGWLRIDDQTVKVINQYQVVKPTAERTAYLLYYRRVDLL
USP8 inh: blocks human USP8 ubiquitin-rhodamine cleavage | 47,000 compounds, 4.2% hits | P40818 | purified USP8, Ub-rhodamine cleavage fluorescence, 30 min | inhibition, % at 20 µM
USP30 block: inhibitors of human USP30 deubiquitinase. Q70CQ3. purified USP30, Ub-rhodamine cleavage fluorescence. inhibition, % at 25 µM. 47,000 compounds, 5.3% hits. AID 1645860
An asterisk follows results filed as active. Rule as the data show it: active = inhibition above about 30%; inactive = the rest.

COc1cc(OC)cc(C(=O)N2CCC(N3CCN(Cc4ccccc4)C3=O)CC2)c1 was read as USP28 inh -19, USP17 block -12, USP10 block -3, USP8 inh -17 and USP30 block 0.
`CC(=O)c1ccc(NC(=O)CCn2c(=O)c3cccn3c3ccccc32)cc1` gave USP28 inh -1, USP17 block 43*, USP10 block 22, USP8 inh 29 and USP30 block -245.
COc1cc(OC)cc(C(=O)Nc2cccc(N3CCCC3=O)c2)c1 was read as USP28 inh 29, USP17 block 5, USP10 block 0, USP8 inh -12 and USP30 block -1.
Screening COc1ccccc1NC(=O)c1cc(S(=O)(=O)N2CCCc3ccccc32)ccc1F returned USP28 inh 0, USP17 block 43*, USP10 block -2, USP8 inh -2 and USP30 block 11.
For CCOc1ccc(-n2ccnc(SCC(=O)Nc3ccccc3Cl)c2=O)cc1 the results were USP28 inh 14, USP17 block 30*, USP10 block -1, USP8 inh 53* and USP30 block -37.
C/C=C\C=C\C(=O)C12C(=O)C(C)=C(O)C(C)(O)C1C1C(=C(O)/C=C/C=C/C)C(=O)C2(C)C(=O)C1(C)O (configuration not stated) was read as USP28 inh -15, USP17 block -42, USP10 block -5, USP8 inh -85 and USP30 block -91.
Screening O=C(CSc1ccc2nnc(-c3ccccc3)n2n1)c1ccccc1 returned USP28 inh 5, USP17 block 10, USP10 block 2, USP8 inh 79* and USP30 block -10.
O=C(COc1ccccc1)Nc1nnc(-c2ccc(Br)cc2)s1 was read as USP28 inh -6, USP17 block 0, USP10 block 8, USP8 inh 0 and USP30 block -2.
For O=C(Nc1ccc(Cl)cc1)C1CCCN(c2ncnc3nc[nH]c23)C1 (configuration not stated) the results were USP28 inh -10, USP17 block 39*, USP10 block 3, USP8 inh 28 and USP30 block -31.
Screening Cc1ccc(C2CC(=O)Nc3c2c(C)nn3-c2ccc3nnc(C)n3n2)cc1 (configuration not stated) returned USP28 inh 21, USP17 block 4, USP10 block 0, USP8 inh 4 and USP30 block 35*.
Screening O=C(Nc1cnccn1)[C@H]1CC[C@@H]2[C@@H](CCN2c2ccncn2)O1 returned USP28 inh -20, USP17 block -15, USP10 block -5, USP8 inh -64 and USP30 block -56.
CCOc1ccc(NC(=O)CC2N=C(N3CCN(c4ccccc4F)CC3)NC2=O)cc1 (configuration not stated) was read as USP28 inh 3, USP17 block 13, USP10 block 4, USP8 inh 3 and USP30 block 35*.
For CCN1C(=O)C(C)(C)COc2ccc(NS(=O)(=O)c3cccc(C)c3)cc21 the results were USP28 inh -3, USP10 block 1, USP8 inh -19 and USP30 block 3.
c1ccc(-c2cc(-c3nnc4c5ccccc5cnn34)[nH]n2)cc1 was read as USP28 inh -7, USP17 block 47*, USP10 block 3, USP8 inh 1 and USP30 block 7.
COc1nccnc1N1CCC(NC(=O)C2CCN(C(C)=O)CC2)C1 (configuration not stated) was read as USP28 inh -8, USP17 block -9, USP10 block -2, USP8 inh -3 and USP30 block -17.
Screening CN1C(=O)C(C)(C)c2cc(S(=O)(=O)N(C)CC(=O)Nc3ccc(F)cc3)ccc21 returned USP28 inh -1, USP17 block -1, USP10 block 1, USP8 inh 0 and USP30 block 3.
For O=C(c1ccc(N2CCOCC2)nn1)N1CCc2ccccc21 the results were USP28 inh -2, USP17 block -9, USP10 block -1, USP8 inh -4 and USP30 block -5.
`Cc1ccc2[nH]c(=O)c(CN(CC3COCCO3)C(=O)Nc3ccccc3Cl)cc2c1` (configuration not stated) gave USP28 inh -2, USP10 block 0, USP8 inh 6 and USP30 block -1.
Screening CCc1ccc(-n2nc(C)c3c2NC(=O)CC3C(=O)c2ccc3c(c2)OCCO3)cc1 (configuration not stated) returned USP28 inh 0, USP17 block 57*, USP10 block 1, USP8 inh -1 and USP30 block -2.
`COc1ccc(NC(=O)CCc2cccc3[nH]ccc23)c(C)c1` gave USP28 inh 5, USP17 block 3, USP10 block -2, USP8 inh 11 and USP30 block 4.
For CN(Cc1ccccc1)S(=O)(=O)c1ccc(C(=O)Nc2ccc3c(c2)OCO3)cc1 the results were USP28 inh 6, USP17 block 6, USP10 block 15, USP8 inh 3 and USP30 block 19.
`CCC(Oc1ccccc1F)C(=O)Nc1ccc2c(c1)NC(=O)CO2` (configuration not stated) gave USP28 inh 12, USP17 block 8, USP10 block 1, USP8 inh -8 and USP30 block 23.
`Cc1ccnc(NC(=O)c2ccn(COc3ccccc3Cl)n2)c1` gave USP28 inh 16, USP17 block 18, USP10 block 3, USP8 inh -34 and USP30 block 32*.
COc1ccc(NC(=O)CNC(=O)c2ccc3nc(-n4cccc4)sc3c2)cc1 was read as USP28 inh 17, USP17 block 31*, USP10 block 28, USP8 inh 82* and USP30 block -45.
Screening Cc1ccc(NC(=O)CSc2nnc(Cc3cccc4ccccc34)n2C)c(C)c1 returned USP28 inh 49*, USP17 block 39*, USP10 block -3, USP8 inh -33 and USP30 block 27.
`O=C(CSc1ccccc1)N(CCN1CCOCC1)c1nc2ccccc2s1` gave USP28 inh -6, USP17 block 0, USP10 block 4, USP8 inh -4 and USP30 block -4.
CC(C)c1cnn2c(NCc3ccccc3)cc(NCCCCCCN)nc12 was read as USP28 inh 40*, USP17 block -8, USP10 block 3, USP8 inh 3 and USP30 block 37*.
COc1cccc(-c2cc(CC(=O)NCc3c(F)cccc3F)no2)c1 was read as USP28 inh 18, USP17 block 45*, USP10 block -1, USP8 inh 28 and USP30 block 27.
`C[C@@H]1O[C@@H](O[C@H]2[C@H](O[C@H]3[C@H](O[C@H]4CC[C@@]5(C)[C@@H](CC[C@]6(C)[C@@H]5CC=C5[C@@H]7CC(C)(C)CC(=O)[C@]7(C)CC[C@]56C)[C@@]4(C)CO)O[C@H](C(=O)O)[C@@H](O)[C@@H]3O)OC[C@@H](O)[C@@H]2O)[C@H](O)[C@H](O)[C@H]1O` gave USP28 inh 49*, USP17 block 32*, USP10 block 14, USP8 inh 7 and USP30 block 53*.
For COc1ccc2c(c1)C[C@@H](c1cccnc1)N[C@H]2c1ccccn1 the results were USP28 inh 3, USP17 block 1, USP10 block -4, USP8 inh -10 and USP30 block 3.
